Inconclusive results are not listed. Where a call stands in place of a potency, no number is given. Calls of active or inactive are those of the source. Calls come from the whole dose curve.
Potency is the fitted concentration of half-maximal effect.

Chain of Thyrotropin receptor (Homo sapiens) (P16473 whole entry, looked up): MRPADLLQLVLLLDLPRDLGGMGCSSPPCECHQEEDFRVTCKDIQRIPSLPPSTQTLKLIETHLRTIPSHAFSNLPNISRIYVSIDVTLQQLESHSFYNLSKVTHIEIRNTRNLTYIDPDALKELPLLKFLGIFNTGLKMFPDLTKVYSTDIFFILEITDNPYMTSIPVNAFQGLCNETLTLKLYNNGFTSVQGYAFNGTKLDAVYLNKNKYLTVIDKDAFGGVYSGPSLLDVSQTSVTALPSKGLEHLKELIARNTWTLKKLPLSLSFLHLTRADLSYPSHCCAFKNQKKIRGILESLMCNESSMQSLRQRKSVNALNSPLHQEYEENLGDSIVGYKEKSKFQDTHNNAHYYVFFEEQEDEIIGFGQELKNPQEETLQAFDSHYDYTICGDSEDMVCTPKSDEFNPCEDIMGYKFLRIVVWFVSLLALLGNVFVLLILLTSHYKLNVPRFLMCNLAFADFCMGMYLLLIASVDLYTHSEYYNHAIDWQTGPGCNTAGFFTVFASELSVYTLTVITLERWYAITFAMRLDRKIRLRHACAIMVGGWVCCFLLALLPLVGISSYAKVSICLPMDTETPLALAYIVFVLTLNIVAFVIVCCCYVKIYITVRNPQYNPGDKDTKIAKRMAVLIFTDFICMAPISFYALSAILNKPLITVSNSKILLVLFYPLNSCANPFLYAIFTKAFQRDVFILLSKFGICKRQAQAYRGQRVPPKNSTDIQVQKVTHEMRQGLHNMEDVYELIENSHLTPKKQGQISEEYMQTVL

The experiment concerns the target Thyrotropin receptor (Homo sapiens) (UniProt P16473). The experiment in a line: qHTS assay to identify small molecule antagonists of the thyroid stimulating hormone receptor (TSHR) signaling pathway (AID 1259385). Note: nearly all actives have a fitted effect of over 20% in size. The following applies: TSHR-HEK293 cAMP HTRF, TSH-stimulated antagonist mode; series mostly up to 92.4 µM. From the text: U.S. Tox21 Program National Center for Advancing Translational Sciences [NCATS] NIH Chemical Genomics Center [NCGC] U.S. Environmental Protection Agency [EPA] National Institutes of Environmental Health Sciences [NIEHS] National Toxicology Program [NTP] U.S. Food and Drug Administration [FDA] Tox21 Assay Overview: TSHR is the receptor for thyrotropin (thyroid stimulating hormone or TSH), a member of the glycoprotein hormone family. TSH is released by the anterior pituitary gland and is the main regulator of thyroid gland growth and development. Upon binding circulating thyrotropin, a G-protein signal cascade activates adenylyl cyclase and […] cAMP concentration is increased. cAMP is a key second messenger involved extensively in cellular signal transduction pathways associated with the majority of G-protein coupled receptors (GPCRs). The activation of these GPCRs by neurotransmitters, lipids, nucleotides, peptides and hormones results in the activation or the inhibition of plasma membrane-bound adenylate cyclase through heterotrimeric G-proteins. A cell-based TSHR assay can be used to screen chemical compounds that modulate TSHR either in agonist or antagonist mode.
Tox21 Assay Protocol Summary: TSHR-Hek293 cells were dispensed at 800 cells/4uL/well in 1536-well white plates using a Multidrop dispenser. After the assay plates were incubated at a 37C/5% CO2 incubator for 18 hrs, 23 nL of compounds dissolved in DMSO, positive controls or DMSO only was transferred to the assay plate by a pin tool, followed by 1 ul medium containing Ro20-1724. For the antagonist mode screening, 1 uL of TSH was added on the top of the cell/compound mixtures to achieve a final agonist concentration of 1.5 ng/mL. After 30 min of incubation at room temperature, 2.5 ul/well of cAMP-d2 and 2.5 ul/well of anti-cAMP-cryptate were added respectively into the assay plates using a Flying Reagent Dispenser. The plates were incubated at room temperature for 1 hr. The fluorescence intensity in the plates was measured using an Envision plate reader. Each test compound was measured at 15 concentrations and in triplicates.
Background: qHTS replaces the single test concentration by a dilution series.
`CCC1CO1` (stereo not given): the Potency entry is “inactive”.

As to `COc1cc(C(=O)NC2CCN(C)CC2)ccc1Nc1ncc2c(n1)N(C1CCCC1)CC(F)(F)C(=O)N2C`, the Potency is 11.2 µM (active).

For the compound `CCC(C)(C)OC`, the Potency entry is “inactive”.

For `CC1(C)S[C@@H]2[C@H](NC(=O)C(c3ccccc3)S(=O)(=O)O)C(=O)N2[C@H]1C(=O)O` (stereo not given in full), the Potency result was “inactive”.

For `Brc1cc(Br)c(Oc2cc(Br)c(Br)cc2Br)cc1Br`, the Potency result is “inactive”.

With `COC(=O)CS`, the Potency entry is “inactive”.

As to `CN1CCCC(n2nc(Cc3ccc(Cl)cc3)c3ccccc3c2=O)CC1` (stereo not given), the Potency was 26.6 µM (active).

Take `C[C@]1(Cn2ccnn2)[C@H](C(=O)O)N2C(=O)C[C@H]2S1(=O)=O`: the Potency entry is “inactive”.

Consider `C=C(C)C(=O)OCCCCCCCCCCCCC`, for which the Potency entry is “inactive”.

For `c1csc(SSc2cccs2)c1`, the Potency entry is “inactive”.

Regarding `CC[C@]1(O)C[C@H]2CN(CCc3c([nH]c4ccccc34)[C@@](C(=O)OC)(c3cc4c(cc3OC)N(C=O)[C@H]3[C@@](O)(C(=O)OC)[C@H](OC(C)=O)[C@]5(CC)C=CCN6CC[C@]43[C@@H]65)C2)C1`, the Potency entry was “inactive”.

For the compound `NNC(=O)CP(=O)(c1ccccc1)c1ccccc1`, the Potency result is “inactive”.

In the case of `CC(C)C(O)(c1ccc(OC(F)(F)F)cc1)c1cncnc1` (stereo not given), the Potency result is “inactive”.

In the case of `CC(=O)Oc1ccc([N+](=O)[O-])cc1CCl`, the Potency entry was “inactive”.

For the compound `Cc1cc2c(OCC(CNC(C)(C)C)OC(=O)c3ccccc3)cccc2[nH]1` (stereo not given), the Potency result is “inactive”.

Take `CCOc1ccc(Cc2nccc3cc(OCC)c(OCC)cc23)cc1OCC`: the Potency entry is “inactive”.

Turning to `O=C1c2ccccc2C(=O)c2c(O)c(O)cc(O)c21`, the Potency result is “inactive”.

Regarding `CCCCCCCCCI`, the Potency entry was “inactive”.

For `Oc1ccc(Cl)c2cccnc12`, the Potency result was “inactive”.

Turning to `CNC(=O)c1cnn(-c2nc(N)c3ncn([C@@H]4O[C@H](CO)[C@@H](O)[C@H]4O)c3n2)c1`, the Potency result is “inactive”.

As to `NC1[C@H]2CN(c3nc4c(cc3F)c(=O)c(C(=O)O)cn4-c3ccc(F)cc3F)C[C@@H]12` (stereo not given in full), the Potency entry is “inactive”.

With `NCCNCCO`, the Potency entry is “inactive”.

In the case of `Oc1cccc(O)c1O`, the Potency result was “inactive”.

As to `O=C1c2ccccc2C(=O)C1c1nc2ccccc2c(Br)c1O`, the Potency result is “inactive”.

For `C=C/C(C)=C/C/C=C(\C)CCC=C(C)C`, the Potency entry is “inactive”.

As for `CCCC(C(=O)OCCN(CC)CC)(c1ccccc1)c1ccccc1`, the Potency entry is “inactive”.

On to `C=Cc1ccc(S(=O)(=O)O)cc1`, for which the Potency is 17.2 µM (active).

In the case of `CC(CN(C)C)C(C)(O)Cc1ccc(Cl)cc1` (stereo not given), the Potency result was “inactive”.

Regarding `O=C(O)C[C@H](NC(=O)OCc1ccccc1)C(=O)O`, the Potency entry was “inactive”.

On to `CC(=O)NC1(c2cccc(F)c2)CCN(CC[C@@]2(c3ccc(Cl)c(Cl)c3)CN(c3ccccc3)C(=O)CO2)CC1`, for which the Potency entry was “inactive”.

As to `O=C(/C=C/c1ccc(O)c(O)c1)O[C@@H]1C[C@@](OC(=O)/C=C/c2ccc(O)c(O)c2)(C(=O)O)C[C@@H](O)[C@@H]1O`, the Potency entry is “inactive”.

As to `CCOC(=O)c1ccc(I)cc1`, the Potency result is “inactive”.

For `CO[C@]1(NC(=O)CSC(F)F)C(=O)N2C(C(=O)O)=C(CSc3nnnn3CCO)CO[C@H]21`, the Potency entry was “inactive”.

For `Cc1ccc2c(Br)cc(Br)c(O)c2n1`, the Potency result is “inactive”.

On to `COC(=O)C1=C(C)NC(C)=C(C(=O)O[C@@H]2CCCN(Cc3ccccc3)C2)[C@@H]1c1cccc([N+](=O)[O-])c1`, for which the Potency result is “inactive”.

With `C[C@@]12CCC[C@H]1[C@@H]1CC[C@H]3C[C@@H](O)CC[C@]3(C)[C@H]1CC2`, the Potency result is “inactive”.

Regarding `CC1=Nc2ccc3ccccc3c2C1(C)C`, the Potency entry is “inactive”.

On to `Cc1cscn1`, for which the Potency entry was “inactive”.

Turning to `O=C(/C=C/c1ccccc1)OCCc1ccccc1`, the Potency was 68.6 µM (active).

On to `CCCCCC[C@@H](O)C/C=C\CCCCCCCC(=O)O`, for which the Potency result is “inactive”.
